Measured values published in PubChem BioAssay (Tox21).
Several values for one entry are separate records, joined by “and”; a condition that tells them apart may be missing. Equal values may be shown once. Results filed as inconclusive are left out. A call without a number means that no potency is given here. Some structures have more than one record in an assay (separate samples or runs), and their calls can disagree. Activity calls are given as the source filed them. Unless noted, calls follow the shape of the dose curve; as a rule, active = well fitted curve in the direction sought with a large enough effect in the repeat runs; inconclusive = weak or mixed curves; inactive = no such curve, though single readings can be large; an effect the other way counts as inactive or inconclusive.

Assays:
[1] = qHTS assay to identify small molecule agonists of the estrogen receptor alpha (ER-alpha) signaling pathway in the presence of an antagonist - cell viability counter screen (AID 1259386);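 also: series mostly up to about 92 µM; cells exposed to compounds for 22 h at 37 °C before the viability read; nearly all actives have a fitted effect of over 30% in size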
Summary of the method: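 Viability counter screen using VM7Luc4E2 (full-length ER-alpha, four ERE-luciferase). The cells were treated with compounds alongside ICI-182,780 10.0nM for 22hr, and live-cell protease fluorescence was quantified with CellTiter-Fluor.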

[2] = qHTS assay to identify small molecule antagonists of the progesterone receptor (PR) signaling pathway - cell viability counter screen (AID 1346798); also: nearly all actives have a fitted effect of over 50% in size; also: potency is read from the fitted curve at half-maximal effect
Summary of the method: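 Counter screen for cytotoxicity: viability of PR-UAS-bla HEK293T cells was measured with CellTiter-Glo luminescence following 16 hr compound exposure in the presence of R5020.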

[3] = qHTS assay to identify small molecule agonists of the progesterone receptor (PR) signaling pathway - cell viability counter screen (AID 1346799; calls by dose curve; also: nearly all actives have a fitted effect of over 45% in size; also: potency is read from the fitted curve at half-maximal effect)
Summary of the method: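 Cells (PR-UAS-bla HEK293T) are plated at 3,000/well in 2% charcoal-stripped FBS medium, rested 6 hr, dosed and incubated 16 hr at 37C. CellTiter-Glo is then added and luminescence measured after 30 min at room temperature.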

[4] = qHTS assay to identify small molecule antagonists of the TGF-beta/Smad signaling pathway - cell viability counter screen (AID 1346824); also: nearly all actives have a fitted effect of over 50% in size
Summary of the method: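 Cytotoxicity counter-screen run in the same wells as the beta-lactamase Smad reporter read: CellTiter-Glo luminescence after 30 min at room temperature. HEK 293T SBE-bla cells had 5 hr compound exposure at 37 C with TGF-beta1 (0.25 ng/mL stock).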

[5] = qHTS assay to identify small molecule agonists of the TGF-beta/Smad signaling pathway - cell viability counter screen (AID 1346829); also: top concentration of the series differs between compounds; nearly all actives have a fitted effect of over 45% in size
Summary of the method: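 Tox21 qHTS format: SBE-bla HEK 293T cells treated with DMSO-dissolved compounds for 5 hr; CellTiter-Glo luminescence after 30 min at room temperature.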

[6] = qHTS assay to identify small molecule agonists of the TGF-beta/Smad signaling pathway (AID 1346859; active = well fitted activation curve with a large enough effect in the signal ratio in the repeat runs, not every such curve was filed as active; the % refers to the signal ratio; also: series mostly up to about 77 µM)
Summary of the method: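 Reporter line: HEK 293T with stably integrated SBE-controlled beta-lactamase. Compound exposure lasts 5 hr at 37 C and 5% CO2; substrate loading follows for 2 hr at room temperature, with emission read at 460 and 530 nm.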

[7] = molecular target: Thyrotropin-releasing hormone receptor (Homo sapiens) (UniProt P34981); experiment: qHTS assay to identify small molecule antagonists of the thyrotropin-releasing hormone receptor (TRHR) signaling pathway (AID 1346877; active = well fitted inhibition curve with a large enough effect in the repeat runs, not every such curve was filed as active; also: series mostly up to about 51 µM)
Sequence of Thyrotropin-releasing hormone receptor (Homo sapiens) (P34981 whole entry, looked up): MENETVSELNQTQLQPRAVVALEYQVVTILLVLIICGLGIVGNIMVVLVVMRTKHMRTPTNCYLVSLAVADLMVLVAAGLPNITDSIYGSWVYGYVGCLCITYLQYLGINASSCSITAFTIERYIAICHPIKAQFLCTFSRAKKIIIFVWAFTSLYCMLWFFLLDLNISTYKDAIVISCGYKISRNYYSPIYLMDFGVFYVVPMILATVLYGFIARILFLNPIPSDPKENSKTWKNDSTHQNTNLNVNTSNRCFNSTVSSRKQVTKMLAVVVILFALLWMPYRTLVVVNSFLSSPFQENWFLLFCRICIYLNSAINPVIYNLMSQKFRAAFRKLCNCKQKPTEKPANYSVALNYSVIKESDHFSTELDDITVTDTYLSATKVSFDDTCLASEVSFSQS
Summary of the method: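 Following an 18 h incubation at 37 °C and a 2 h calcium dye load, TRHR-HEK293 cells were exposed to compound (5 min, room temperature) and challenged with TRH, 1 nM final.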

[8] = molecular target: Thyrotropin-releasing hormone receptor (Homo sapiens) (UniProt P34981); experiment: qHTS assay to identify small molecule agonists of the thyrotropin-releasing hormone receptor (TRHR) signaling pathway (AID 1346891; calls by dose curve;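 also: HEK293 cells expressing TRHR with calcium dye readout; series mostly up to about 58 µM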)
Summary of the method: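 Cells: TRHR-Hek293, seeded and incubated 18 h. Dye loading: 2 h at 37 °C. Compound added from DMSO stock by pin tool. Read-out: kinetic calcium fluorescence over 3 min.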

[9] = Human pregnane X receptor (PXR) small molecule agonists, qHTS cell viability counter screen (AID 1346977); also: nearly all actives have a fitted effect of over 50% in size
Summary of the method: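 Cytotoxicity counter screen run in the same wells as the PXR luciferase assay, using PXR-Luc HepG2 cells in charcoal-stripped serum medium. Viability: CellTiter-Fluor fluorescence after 24hr compound treatment.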

[10] = Caspase-3/7 induction in HepG2 cells by small molecules, qHTS assay (AID 1346978); also: nearly all actives have a fitted effect of over 15% in size; also: potency is read from the fitted curve at half-maximal effect
Summary of the method: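 Caspase-3/7 induction was measured by Caspase-Glo 3/7 luminescence (30 min, room temperature) after a 17 hr compound exposure of wild-type HepG2 cells seeded at 2,000 per well and pre-incubated 5 hr.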

[11] = Caspase-3/7 induction in CHO-K1 cells by small molecules, qHTS cell viability counter screen (AID 1346979); also: nearly all actives have a fitted effect of over 35% in size; also: potency is read from the fitted curve at half-maximal effect
Summary of the method: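 Cytotoxicity counter screen run in parallel with the caspase-3/7 assay: CHO-K1 cells, 16hr compound treatment at 37C, then CellTiter-Fluor for 1hr before fluorescence reading.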

[12] = Caspase-3/7 induction in CHO-K1 cells by small molecules, qHTS assay (AID 1346980); also: nearly all actives have a fitted effect of over 15% in size; also: potency is read from the fitted curve at half-maximal effect
Summary of the method: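 Luminescent Caspase-Glo 3/7 read (30min, room temperature) quantified apoptosis induction. Cells were wild-type CHO-K1, treated with compound for 17hr at 37 C and 5% CO2.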

[13] = Caspase-3/7 induction in HepG2 cells by small molecules, qHTS cell viability counter screen (AID 1346981); also: series mostly up to about 92 µM; nearly all actives have a fitted effect of over 30% in size
Summary of the method: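 Viability determined by CellTiter-Fluor fluorescence in HepG2 wells also used for the luminescent Caspase-Glo 3/7 read. Compounds were present for 16 hr at 37 C, 5% CO2 before reagent addition.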

[14] = molecular target: Nuclear receptor subfamily 1 group I member 2 (Homo sapiens) (UniProt O75469); experiment: Human pregnane X receptor (PXR) small molecule agonists, qHTS assay (AID 1346982); also: nearly all actives have a fitted effect of over 35% in size; also: potency is read from the fitted curve at half-maximal effect
Sequence of Nuclear receptor subfamily 1 group I member 2 (Homo sapiens) (O75469 whole entry, looked up): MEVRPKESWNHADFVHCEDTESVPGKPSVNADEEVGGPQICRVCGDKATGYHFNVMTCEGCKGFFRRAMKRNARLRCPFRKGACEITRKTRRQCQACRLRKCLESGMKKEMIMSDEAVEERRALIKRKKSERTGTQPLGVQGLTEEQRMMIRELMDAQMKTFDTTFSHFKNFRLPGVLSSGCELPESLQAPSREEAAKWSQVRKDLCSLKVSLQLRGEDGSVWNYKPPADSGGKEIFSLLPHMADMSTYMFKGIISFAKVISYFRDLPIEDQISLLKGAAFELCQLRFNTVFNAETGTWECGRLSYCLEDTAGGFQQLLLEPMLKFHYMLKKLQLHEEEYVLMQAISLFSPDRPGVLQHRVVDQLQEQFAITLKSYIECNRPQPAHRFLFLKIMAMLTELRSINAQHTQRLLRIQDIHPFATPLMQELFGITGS
Summary of the method: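 Compound-induced hPXR transactivation of a CYP3A4 luciferase reporter was scored in HepG2 PXR-Luc cells over 24 hr at 37 C, 5% CO2, by luminescence.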

[15] = molecular target: Nuclear receptor subfamily 1 group I member 2 (Rattus norvegicus) (UniProt Q9R1A7); experiment: Rat pregnane X receptor (rPXR) activation by small molecules, qHTS assay (AID 1346983); conditions: rPXR luciferase reporter cells, One-Glo luminescence, 24 h; max activation: stronger effect = higher value; also: nearly all actives have a fitted effect of over 20% in size; also: potency is read from the fitted curve at half-maximal effect
Sequence of Nuclear receptor subfamily 1 group I member 2 (Rattus norvegicus) (Q9R1A7 whole entry, looked up): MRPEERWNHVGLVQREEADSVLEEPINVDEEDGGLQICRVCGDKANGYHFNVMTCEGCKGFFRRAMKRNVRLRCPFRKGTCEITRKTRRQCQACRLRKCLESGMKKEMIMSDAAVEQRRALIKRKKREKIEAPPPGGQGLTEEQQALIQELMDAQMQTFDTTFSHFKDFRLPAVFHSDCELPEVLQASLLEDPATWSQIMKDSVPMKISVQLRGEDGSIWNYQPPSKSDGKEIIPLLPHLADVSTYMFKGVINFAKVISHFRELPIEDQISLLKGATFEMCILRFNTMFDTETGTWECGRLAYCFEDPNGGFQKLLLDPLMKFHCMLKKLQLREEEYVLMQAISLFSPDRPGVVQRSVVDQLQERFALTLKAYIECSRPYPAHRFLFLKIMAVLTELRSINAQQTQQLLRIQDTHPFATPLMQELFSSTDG
Summary of the method: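 Luminescent readout (One-Glo luciferase, 30 min room temperature) followed 24 hr compound treatment at 37 C of rPXR cells plated 2,000 per well and preincubated 5hr; qHTS format with compounds delivered in DMSO.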

[16] = molecular target: Nuclear receptor subfamily 1 group I member 2 (Homo sapiens) (UniProt O75469); experiment: CYP3A4 induction through human pregnane X receptor (PXR) by small molecules, qHTS assay (AID 1346984); also: nearly all actives have a fitted effect of over 40% in size
Summary of the method: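 Readings come from a luciferase reporter: DPX-2 cells, which are HepG2 cotransfected with PXR and a CYP3A4-promoter construct, were exposed to test compounds for 24 h at 37C before One-Glo detection.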

[17] = molecular target: Nuclear receptor subfamily 1 group I member 2 (Homo sapiens) (UniProt O75469); experiment: Human pregnane X receptor (PXR) activation by small molecules, qHTS assay (AID 1346985); also: nearly all actives have a fitted effect of over 40% in size
Summary of the method: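 DPX-2 cells (HepG2 co-transfected with a PXR response element and a CYP3A4-promoter luciferase construct) were seeded at 2,000 per well, rested 5 hr at 37C, then exposed to DMSO-dissolved compounds for 24 hr. Activation was read as luciferase luminescence.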

[18] = molecular target: Progesterone receptor (Homo sapiens) (UniProt P06401); experiment: qHTS assay to identify small molecule antagonists of the progesterone receptor (PR) signaling pathway (AID 1346795; active = well fitted inhibition curve with a large enough effect in the signal ratio in the repeat runs, not every such curve was filed as active; the % refers to the signal ratio; also: potency is read from the fitted curve at half-maximal effect)
Sequence of Progesterone receptor (Homo sapiens) (P06401 whole entry, looked up): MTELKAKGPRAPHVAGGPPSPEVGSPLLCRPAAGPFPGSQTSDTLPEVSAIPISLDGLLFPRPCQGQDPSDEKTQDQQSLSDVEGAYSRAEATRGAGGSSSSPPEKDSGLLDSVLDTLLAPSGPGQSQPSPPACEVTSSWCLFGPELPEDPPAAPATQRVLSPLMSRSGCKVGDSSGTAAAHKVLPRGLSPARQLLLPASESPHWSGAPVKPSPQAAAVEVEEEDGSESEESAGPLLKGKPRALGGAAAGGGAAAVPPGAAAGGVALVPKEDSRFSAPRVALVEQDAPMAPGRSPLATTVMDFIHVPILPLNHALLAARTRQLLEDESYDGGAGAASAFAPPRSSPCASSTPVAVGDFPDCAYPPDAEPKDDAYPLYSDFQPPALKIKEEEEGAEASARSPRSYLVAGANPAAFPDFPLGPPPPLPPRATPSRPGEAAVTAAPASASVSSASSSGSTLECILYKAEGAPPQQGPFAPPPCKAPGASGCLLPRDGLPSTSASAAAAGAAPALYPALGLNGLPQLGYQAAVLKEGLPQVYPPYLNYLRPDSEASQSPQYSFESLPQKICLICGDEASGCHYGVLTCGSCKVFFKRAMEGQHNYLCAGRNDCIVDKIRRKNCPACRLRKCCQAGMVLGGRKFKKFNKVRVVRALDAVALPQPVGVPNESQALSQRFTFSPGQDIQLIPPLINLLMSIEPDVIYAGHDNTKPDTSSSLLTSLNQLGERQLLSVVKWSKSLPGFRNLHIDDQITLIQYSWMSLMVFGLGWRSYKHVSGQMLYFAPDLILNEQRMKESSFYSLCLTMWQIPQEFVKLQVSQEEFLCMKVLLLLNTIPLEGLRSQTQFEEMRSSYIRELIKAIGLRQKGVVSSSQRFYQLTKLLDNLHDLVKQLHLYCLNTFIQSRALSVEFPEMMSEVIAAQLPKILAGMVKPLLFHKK
Summary of the method: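 Antagonist mode: compounds tested against 1 nM (final) promegestone stimulation in HEK293T cells expressing PR-UAS-bla reporter, 16 hr at 37C, 5% CO2; beta-lactamase activity detected via B/G FRET substrate after 2 hr at room temperature.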

[19] = molecular target: Thyrotropin receptor (Homo sapiens) (UniProt P16473); experiment: qHTS assay to identify small molecule antagonists of the thyroid stimulating hormone receptor (TSHR) signaling pathway (AID 1259385; calls by dose curve; also: nearly all actives have a fitted effect of over 20% in size; also: potency is read from the fitted curve at half-maximal effect)
Sequence of Thyrotropin receptor (Homo sapiens) (P16473 whole entry, looked up): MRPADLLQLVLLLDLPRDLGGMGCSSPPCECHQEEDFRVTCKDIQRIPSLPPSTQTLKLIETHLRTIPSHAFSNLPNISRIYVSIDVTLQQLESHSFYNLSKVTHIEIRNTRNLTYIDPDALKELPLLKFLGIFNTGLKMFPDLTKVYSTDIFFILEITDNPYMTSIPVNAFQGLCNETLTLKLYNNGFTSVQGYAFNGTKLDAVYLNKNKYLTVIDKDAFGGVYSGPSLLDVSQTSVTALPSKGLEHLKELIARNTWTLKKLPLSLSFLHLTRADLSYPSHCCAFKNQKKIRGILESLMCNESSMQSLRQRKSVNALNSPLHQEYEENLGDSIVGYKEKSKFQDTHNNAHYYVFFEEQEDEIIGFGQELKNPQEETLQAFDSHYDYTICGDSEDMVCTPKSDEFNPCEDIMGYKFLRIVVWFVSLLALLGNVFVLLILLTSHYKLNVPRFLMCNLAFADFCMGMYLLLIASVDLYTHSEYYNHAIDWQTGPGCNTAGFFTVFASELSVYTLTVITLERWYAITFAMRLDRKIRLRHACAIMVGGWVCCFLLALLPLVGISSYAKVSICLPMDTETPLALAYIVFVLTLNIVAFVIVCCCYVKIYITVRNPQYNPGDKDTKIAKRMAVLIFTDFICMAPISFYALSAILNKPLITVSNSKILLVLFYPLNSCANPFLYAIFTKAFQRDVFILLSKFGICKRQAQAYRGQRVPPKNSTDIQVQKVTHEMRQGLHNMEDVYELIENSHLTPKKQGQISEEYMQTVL
Summary of the method: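 Antagonist mode: compound-treated TSHR-expressing HEK293 cells were stimulated with 1.5 ng/mL TSH (final) in presence of Ro20-1724 for 30 min at RT. HTRF cAMP detection after 1 h; each compound tested at 15 concentrations, triplicate.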

SMILES | Potency [1] | Potency [2] | Potency [3] | Potency [4] | Potency [5] | outcome [6] | Potency [7] | Potency [8] | Potency [9] | Potency [10] | Potency [11] | Potency [12] | Potency [13] | Potency [14] | max activation [15] | Potency [16] | Potency [17] | Potency [18] | Potency [19] | Potency [15]
CC(C)(C)NC(=O)[C@H]1CC[C@H]2[C@@H]3CC[C@H]4NC(=O)C=C[C@]4(C)[C@H]3CC[C@]12C | inactive | inactive | inactive | inactive | inactive | inactive | inactive | inactive | inactive | inactive | inactive | inactive | inactive | 48.6 µM (active) | -2.95% (inactive) | inactive | inactive | – | – | –
Cc1cccc([N+](=O)[O-])c1C | inactive | inactive | inactive | inactive | inactive | inactive | inactive | inactive | inactive | inactive | inactive | inactive | – | inactive | – | – | – | inactive | – | –
CC(C)CC(C)(O)C#CC(C)(O)CC(C)C (stereo not given) | inactive | – | inactive | – | inactive | inactive | inactive | inactive | – | inactive | 15 µM (active) and inactive | 42.4 µM (active) and inactive | – | – | – | – | – | inactive | inactive | –
C#C[C@]1(O)CC[C@H]2[C@@H]3CCC4=Cc5oncc5C[C@]4(C)[C@H]3CC[C@@]21C | inactive | 38.6 µM (active) | – | – | inactive | inactive | inactive | inactive | – | inactive | 43.3 µM (active) and 26.6 µM (active) | inactive | – | 30.6 µM (active) and 29.8 µM (active) | – | inactive | inactive | 61.1 nM (active) | inactive | 7.94 µM (active)
CC(=O)O[C@]1(C(C)=O)CC[C@H]2[C@@H]3C=C(Cl)C4=CC(=O)[C@@H]5C[C@@H]5[C@]4(C)[C@H]3CC[C@@]21C | inactive | inactive | – | inactive | inactive | – | – | – | inactive | inactive | – | inactive | – | 61.1 µM (active) and inactive | – | inactive | inactive | – | inactive | –
CC(C)OC(=O)C(C)(C)Oc1ccc(C(=O)c2ccc(Cl)cc2)cc1 | inactive | inactive | – | inactive | inactive | inactive | – | – | inactive | inactive | 54.5 µM (active) | inactive | inactive | 27.3 µM (active) | – | – | – | 17.2 µM (active) and 21.1 µM (active) | 26.6 µM (active) | –
CN(C)CCC=C1c2ccccc2CCc2ccccc21 | inactive | 61.1 µM (active) and 30.6 µM (active) and 16.8 µM (active) | 54.5 µM (active) and 15.4 µM (active) and 16.8 µM (active) | – | inactive | inactive | inactive | inactive | – | 68.6 µM (active) and inactive | 61.1 µM (active) | inactive | inactive | 19.3 µM (active) and inactive | – | – | – | 54500 nM (active) | 68.6 µM (active) and 26.6 µM (active) | –
